Results filed as inconclusive are left out. Activity calls are given as the source filed them. How the source made its calls, unless noted: active means hit-call score of the fitted dose curve at least 0.9, where 1 is the maximum; inactive means score below 0.9.
Tests used:
[1] = ATG_NFI_CIS: Attagene CIS-FACTORIAL HepG2 Assay for human Nuclear Factor I (NFI) (AID 2282989); details: HepG2 cis-regulatory reporter, NFI response element transcription; actives raise or lower the signal
Procedure, shortened: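 Endogenous TF activity in HepG2 cells transiently transfected with cis-element-driven multiplexed reporter units, read 24 h after dosing. Reporter mRNA quantified by RT-PCR, 6-FAM labelling, HpaI digestion and capillary electrophoresis; bidirectional fit versus DMSO.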

[2] = target: Myc proto-oncogene protein (Homo sapiens) (UniProt P01106); test: ATG_Myc_CIS: Attagene CIS-FACTORIAL HepG2 Assay for human Myelocytomatosis (Myc) Proto-Oncogene Transcription Factor (AID 2282990); details: HepG2, Attagene cis-reporter transcription factor activity; actives raise or lower the signal
Sequence of Myc proto-oncogene protein (Homo sapiens) (P01106 whole entry, looked up, the tested form may be a part): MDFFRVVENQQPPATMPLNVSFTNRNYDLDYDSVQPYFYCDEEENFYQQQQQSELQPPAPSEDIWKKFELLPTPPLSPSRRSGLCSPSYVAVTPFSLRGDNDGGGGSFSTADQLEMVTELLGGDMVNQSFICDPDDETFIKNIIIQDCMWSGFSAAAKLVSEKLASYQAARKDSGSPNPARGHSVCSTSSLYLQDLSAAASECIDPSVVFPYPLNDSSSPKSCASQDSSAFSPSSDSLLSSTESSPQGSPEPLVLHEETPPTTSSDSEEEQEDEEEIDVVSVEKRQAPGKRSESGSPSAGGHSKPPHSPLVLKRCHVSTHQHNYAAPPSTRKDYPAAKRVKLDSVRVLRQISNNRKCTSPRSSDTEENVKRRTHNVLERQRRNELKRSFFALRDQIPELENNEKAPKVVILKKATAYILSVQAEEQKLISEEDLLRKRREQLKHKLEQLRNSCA
Procedure, shortened: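 After 24 h chemical treatment of HepG2 cells carrying multiplexed cis-regulated reporter constructs, reporter transcripts quantified by RT-PCR and capillary electrophoresis of fluorescent fragments. Gain or loss fitted against DMSO baseline.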

[3] = ATG_NF_kB_CIS: Attagene CIS-FACTORIAL HepG2 Assay for human Nuclear Factor Kappa B (NF-kB) (AID 2282991); details: HepG2 Attagene cis-factorial NF-kB reporter mRNA; actives raise or lower the signal
Procedure, shortened: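 HepG2 cells transfected with cis-promoter-driven reporter units, so endogenous transcription factor activity is measured. Reporter mRNA quantified 24 h after dosing by RT-PCR and capillary electrophoresis, with bidirectional fitting against DMSO.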

[4] = ATG_NRF2_ARE_CIS: Attagene CIS-FACTORIAL HepG2 Assay for human Nuclear Factor Erythroid 2 Related Factor 2 (NFR2) response to Antioxidant Response Elements (ARE) (AID 2282992); details: HepG2 Attagene ARE/NRF2 reporter, transcription factor activity; actives raise or lower the signal;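 on AC50: reporter mRNA level measured by RT-PCR and capillary electrophoresis fluorescence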
Procedure, shortened: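 Fluorescence intensity of reporter-specific cDNA fragments, separated by capillary electrophoresis, reflects mRNA induction in transfected HepG2 cells at 24 h. Activity is fitted bidirectionally, DMSO serving as baseline.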

[5] = ATG_Oct_MLP_CIS: Attagene CIS-FACTORIAL HepG2 Assay for human Octamer-Binding Transcription Factor (Oct) (AID 2282993); details: HepG2 Attagene cis-factorial Oct reporter, mRNA; actives raise or lower the signal
Procedure, shortened: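 HepG2 cells transiently transfected with cis-element-driven reporter transcription units (endogenous TF activity); 24 h compound exposure. Reporter mRNA quantified by RT-PCR, 6-FAM labelling, HpaI digestion and capillary electrophoresis; bidirectional fit versus DMSO baseline.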

[6] = target: Cellular tumor antigen p53 (Homo sapiens) (UniProt P04637); test: ATG_p53_CIS: Attagene CIS-FACTORIAL HepG2 Assay for human p53 Transcription Factor (AID 2282994); details: HepG2 p53 cis-element reporter, Attagene mRNA; actives raise or lower the signal
Sequence of Cellular tumor antigen p53 (Homo sapiens) (P04637 whole entry, looked up): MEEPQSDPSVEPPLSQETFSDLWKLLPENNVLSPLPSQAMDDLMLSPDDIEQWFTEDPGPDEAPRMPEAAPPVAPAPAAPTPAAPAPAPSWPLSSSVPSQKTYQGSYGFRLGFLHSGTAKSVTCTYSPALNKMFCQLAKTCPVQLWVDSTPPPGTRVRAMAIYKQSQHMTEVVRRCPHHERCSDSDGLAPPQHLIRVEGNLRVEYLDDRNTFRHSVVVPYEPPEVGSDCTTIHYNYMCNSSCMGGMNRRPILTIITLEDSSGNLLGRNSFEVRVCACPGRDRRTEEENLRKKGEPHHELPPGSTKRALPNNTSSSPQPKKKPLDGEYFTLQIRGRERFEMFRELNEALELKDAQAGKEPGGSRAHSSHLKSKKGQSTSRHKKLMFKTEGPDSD
Procedure, shortened: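 Transiently transfected HepG2 (multiple cis reporter transcription units); exposure 24 h; reporter RNA via RT-PCR, 6-FAM extension, 2 h HpaI digest at 37 C, CE detection; DMSO baseline.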

[7] = target: human Peroxisome Proliferator-activated Receptor alpha (PPARa), PPARA (gene 5465) (UniProt Q07869); test: ATG_PPARa_TRANS: Attagene TRANS-FACTORIAL HepG2 Assay for human Peroxisome Proliferator-activated Receptor alpha (PPARa) (AID 2283001; active means hit-call score of the fitted dose curve at least 0.9, where 1 is the maximum;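 on AC50: potency for gain of reporter signal over DMSO so agonist or activator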)
Sequence of human Peroxisome Proliferator-activated Receptor alpha (PPARa), PPARA (gene 5465) (Q07869 whole entry, looked up, the tested form may be a part): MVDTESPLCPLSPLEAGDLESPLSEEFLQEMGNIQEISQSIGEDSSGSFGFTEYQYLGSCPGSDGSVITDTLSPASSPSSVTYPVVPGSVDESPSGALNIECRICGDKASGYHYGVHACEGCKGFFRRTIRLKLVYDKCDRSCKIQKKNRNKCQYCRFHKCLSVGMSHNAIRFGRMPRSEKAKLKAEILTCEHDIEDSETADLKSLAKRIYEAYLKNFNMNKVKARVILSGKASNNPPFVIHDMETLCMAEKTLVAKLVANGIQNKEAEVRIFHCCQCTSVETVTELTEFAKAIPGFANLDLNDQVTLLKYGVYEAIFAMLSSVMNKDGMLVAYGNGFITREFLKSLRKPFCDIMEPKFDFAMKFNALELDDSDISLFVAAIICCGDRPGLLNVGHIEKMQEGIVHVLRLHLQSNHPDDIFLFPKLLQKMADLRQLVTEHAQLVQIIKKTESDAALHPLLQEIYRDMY
Procedure, shortened: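 Transfected HepG2 cells treated with test chemical for 24 h. RNA isolated, reverse-transcribed with oligo(dT), PCR-amplified, FAM-labelled and HpaI-digested. Fragments sized by capillary electrophoresis; gain-of-signal fit relative to DMSO.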

[8] = target: human Peroxisome Proliferator-activated Receptor delta (PPARd), PPARD (gene 5467) (UniProt Q03181); test: ATG_PPARd_TRANS: Attagene TRANS-FACTORIAL HepG2 Assay for human Peroxisome Proliferator-activated Receptor delta (PPARd) (AID 2283002; active means hit-call score of the fitted dose curve at least 0.9, where 1 is the maximum)
Sequence of human Peroxisome Proliferator-activated Receptor delta (PPARd), PPARD (gene 5467) (Q03181 whole entry, looked up, the tested form may be a part): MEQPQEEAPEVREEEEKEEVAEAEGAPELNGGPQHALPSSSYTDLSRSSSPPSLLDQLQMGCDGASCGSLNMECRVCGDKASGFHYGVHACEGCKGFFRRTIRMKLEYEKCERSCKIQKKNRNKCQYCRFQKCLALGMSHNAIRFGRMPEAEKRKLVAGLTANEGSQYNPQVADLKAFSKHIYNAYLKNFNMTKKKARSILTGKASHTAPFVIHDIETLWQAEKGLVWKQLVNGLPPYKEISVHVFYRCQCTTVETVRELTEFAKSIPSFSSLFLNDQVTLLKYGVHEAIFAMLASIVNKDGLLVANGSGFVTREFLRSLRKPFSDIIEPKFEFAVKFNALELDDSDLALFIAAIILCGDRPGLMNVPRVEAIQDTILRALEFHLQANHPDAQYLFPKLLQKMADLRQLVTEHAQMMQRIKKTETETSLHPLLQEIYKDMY
Procedure, shortened: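 Read-out is induced reporter mRNA, quantified by RT-PCR with fluorescent labelling and capillary electrophoresis after 24 h dosing. Cells are HepG2 transiently carrying multiple GAL4-UAS reporter units driven by exogenous NR-GAL4 chimeras; DMSO serves as baseline.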

[9] = target: Retinoic acid receptor alpha (Homo sapiens) (UniProt P10276); test: ATG_RARa_TRANS: Attagene TRANS-FACTORIAL HepG2 Assay for human Retinoic Acid Receptor alpha (RARa) (AID 2283005; active means hit-call score of the fitted dose curve at least 0.9, where 1 is the maximum)
Sequence of Retinoic acid receptor alpha (Homo sapiens) (P10276 whole entry, looked up, the tested form may be a part): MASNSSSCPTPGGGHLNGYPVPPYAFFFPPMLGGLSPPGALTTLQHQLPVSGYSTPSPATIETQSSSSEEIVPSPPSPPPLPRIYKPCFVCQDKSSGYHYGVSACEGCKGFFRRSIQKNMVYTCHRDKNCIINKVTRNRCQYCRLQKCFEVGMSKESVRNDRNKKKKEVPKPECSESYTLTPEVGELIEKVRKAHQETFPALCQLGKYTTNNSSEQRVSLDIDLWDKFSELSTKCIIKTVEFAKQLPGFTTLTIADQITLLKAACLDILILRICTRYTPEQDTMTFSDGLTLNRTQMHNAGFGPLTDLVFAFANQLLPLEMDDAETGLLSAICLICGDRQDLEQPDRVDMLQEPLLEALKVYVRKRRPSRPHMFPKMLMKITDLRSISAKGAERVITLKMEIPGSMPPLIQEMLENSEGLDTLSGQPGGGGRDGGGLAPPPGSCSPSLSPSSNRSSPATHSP
Procedure, shortened: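 Reporter transcripts, measured by RT-PCR with fluorescent labeling and capillary electrophoresis after 24 h dosing, reflect activity of an exogenous human RARa–GAL4 fusion in transiently transfected HepG2. Fitted for increase relative to DMSO.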

[10] = target: Peroxisome proliferator-activated receptor gamma (Homo sapiens) (UniProt P37231); test: ATG_PPARg_TRANS: Attagene TRANS-FACTORIAL HepG2 Assay for human Peroxisome Proliferator-activated Receptor-gamma (PPARg) (AID 2283007; active means hit-call score of the fitted dose curve at least 0.9, where 1 is the maximum)
Sequence of Peroxisome proliferator-activated receptor gamma (Homo sapiens) (P37231 whole entry, looked up, the tested form may be a part): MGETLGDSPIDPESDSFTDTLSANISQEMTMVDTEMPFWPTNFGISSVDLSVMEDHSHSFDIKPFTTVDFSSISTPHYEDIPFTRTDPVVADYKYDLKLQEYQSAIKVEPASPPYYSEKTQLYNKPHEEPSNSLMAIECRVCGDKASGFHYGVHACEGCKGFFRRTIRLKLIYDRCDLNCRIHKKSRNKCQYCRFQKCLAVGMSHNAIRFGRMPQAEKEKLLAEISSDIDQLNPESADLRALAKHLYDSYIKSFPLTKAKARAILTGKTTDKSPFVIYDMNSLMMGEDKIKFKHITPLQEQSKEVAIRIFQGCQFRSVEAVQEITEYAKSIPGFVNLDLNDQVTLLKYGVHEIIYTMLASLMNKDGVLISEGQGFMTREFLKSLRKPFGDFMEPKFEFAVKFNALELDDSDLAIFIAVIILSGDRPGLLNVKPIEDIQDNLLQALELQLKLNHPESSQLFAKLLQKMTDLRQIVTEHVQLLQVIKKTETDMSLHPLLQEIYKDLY
Procedure, shortened: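 HepG2 cells are transiently transfected with GAL4-UAS reporter units driven by chimeric NR-Gal4 fusions and dosed for 24 h. Reporter mRNA is quantified by RT-PCR, 6-FAM labelling, HpaI digestion and capillary electrophoresis. Induction is scored against DMSO.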

[11] = target: human Retinoic Acid Receptor gamma (RARg), RARG (gene 5916) (UniProt P13631); test: ATG_RARg_TRANS: Attagene TRANS-FACTORIAL HepG2 Assay for human Retinoic Acid Receptor gamma (RARg) (AID 2283009; active means hit-call score of the fitted dose curve at least 0.9, where 1 is the maximum)
Sequence of human Retinoic Acid Receptor gamma (RARg), RARG (gene 5916) (P13631 whole entry, looked up, the tested form may be a part): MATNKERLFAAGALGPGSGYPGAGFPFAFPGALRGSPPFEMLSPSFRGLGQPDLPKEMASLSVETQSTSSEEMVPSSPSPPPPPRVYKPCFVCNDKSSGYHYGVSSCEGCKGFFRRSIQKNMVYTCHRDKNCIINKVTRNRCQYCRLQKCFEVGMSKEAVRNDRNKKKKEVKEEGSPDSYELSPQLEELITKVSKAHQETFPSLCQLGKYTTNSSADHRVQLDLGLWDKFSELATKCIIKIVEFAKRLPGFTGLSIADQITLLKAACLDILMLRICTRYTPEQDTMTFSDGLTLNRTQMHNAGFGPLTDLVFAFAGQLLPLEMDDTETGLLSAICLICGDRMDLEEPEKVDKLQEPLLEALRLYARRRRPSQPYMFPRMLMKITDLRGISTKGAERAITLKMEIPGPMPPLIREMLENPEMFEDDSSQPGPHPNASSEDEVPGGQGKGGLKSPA
Procedure, shortened: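 Readout: reporter transcript levels via RT-PCR, 6-FAM primer-extension labelling, HpaI digestion and capillary electrophoresis. Cells: HepG2 carrying transfected RARg-GAL4 chimera plus UAS reporter set. Dosing 24 h; DMSO negative control.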

[12] = target: human RAR-related Orphan Receptor beta (RORb), RORB (gene 6096) (UniProt Q92753); test: ATG_RORb_TRANS: Attagene TRANS-FACTORIAL HepG2 Assay for human RAR-related Orphan Receptor beta (RORb) (AID 2283010; active means hit-call score of the fitted dose curve at least 0.9, where 1 is the maximum)
Sequence of human RAR-related Orphan Receptor beta (RORb), RORB (gene 6096) (Q92753 whole entry, looked up, the tested form may be a part): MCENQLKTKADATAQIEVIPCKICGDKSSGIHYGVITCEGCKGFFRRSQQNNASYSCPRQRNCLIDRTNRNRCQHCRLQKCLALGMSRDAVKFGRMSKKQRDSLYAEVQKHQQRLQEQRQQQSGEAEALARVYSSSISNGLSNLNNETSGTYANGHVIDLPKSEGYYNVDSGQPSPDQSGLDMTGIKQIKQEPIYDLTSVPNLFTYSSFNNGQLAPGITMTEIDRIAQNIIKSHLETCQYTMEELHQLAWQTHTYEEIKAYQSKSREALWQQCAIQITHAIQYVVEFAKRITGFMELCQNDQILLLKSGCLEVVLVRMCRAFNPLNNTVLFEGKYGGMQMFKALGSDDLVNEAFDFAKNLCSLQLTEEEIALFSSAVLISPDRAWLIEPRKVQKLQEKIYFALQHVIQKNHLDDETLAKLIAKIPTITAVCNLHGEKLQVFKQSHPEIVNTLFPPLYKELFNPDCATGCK
Procedure, shortened: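 HepG2, transient MRTU transfection (GAL4-UAS reporters, exogenous NR-Gal4 chimeras); 24 h compound exposure; total RNA → RT-PCR → 6-FAM primer extension → HpaI digest → CE fluorescence. Positive direction vs DMSO baseline.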

[13] = target: Nuclear receptor subfamily 1 group I member 2 (Homo sapiens) (UniProt O75469); test: ATG_PXR_TRANS: Attagene TRANS-FACTORIAL HepG2 Assay for human Pregnane X Receptor (PXR) (AID 2283008; active means hit-call score of the fitted dose curve at least 0.9, where 1 is the maximum)
Sequence of Nuclear receptor subfamily 1 group I member 2 (Homo sapiens) (O75469 whole entry, looked up, the tested form may be a part): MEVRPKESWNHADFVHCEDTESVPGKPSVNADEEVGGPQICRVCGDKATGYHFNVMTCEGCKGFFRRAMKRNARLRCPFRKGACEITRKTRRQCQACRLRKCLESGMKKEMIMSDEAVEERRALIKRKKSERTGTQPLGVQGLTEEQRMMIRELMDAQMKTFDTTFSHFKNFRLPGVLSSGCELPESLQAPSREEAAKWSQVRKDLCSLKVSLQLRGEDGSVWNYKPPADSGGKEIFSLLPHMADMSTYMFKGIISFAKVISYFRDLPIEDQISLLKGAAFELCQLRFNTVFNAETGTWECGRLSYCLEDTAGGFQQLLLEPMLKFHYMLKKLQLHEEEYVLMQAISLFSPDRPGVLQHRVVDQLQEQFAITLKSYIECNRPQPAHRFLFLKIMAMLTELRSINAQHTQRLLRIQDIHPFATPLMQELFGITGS
Procedure, shortened: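 Transient HepG2 transfectants carrying multiplexed reporter transcription units; PXR activity read through a Gal4 chimera. 24 h exposure. RT-PCR/CE fluorescence; upward curve fit referenced to DMSO.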

[14] = BSK_3C_TissueFactor: BioMAP Diversity Plus: 3C Assay for Tissue Factor Biomarker Activity (AID 2282997); details: BioMAP 3C HUVEC, tissue factor biomarker readout; actives raise or lower the signal
Procedure, shortened: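 In this endothelial system, HUVEC are treated for 24 h and Tissue Factor is assessed by ELISA, normalised to DMSO.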

[15] = BSK_3C_VCAM1: BioMAP Diversity Plus: 3C Assay for Vascular cell adhesion molecule 1 (VCAM1) Biomarker Activity (AID 2282999); details: BioMAP 3C HUVEC, VCAM1 ELISA, cytokine-stimulated; actives raise or lower the signal
Procedure, shortened: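 Activity fitted in both directions relative to DMSO, with ELISA measurement of the surface marker on primary HUVEC (3C) at 24 h post-treatment; parallel SRB staining (0.1% SRB, TCA-fixed, 560 nm) flagged overt cytotoxicity.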

[16] = BSK_4H_Eotaxin3: BioMAP Diversity Plus: 4H Assay for Eotaxin 3 Biomarker Activity (AID 2283000); details: primary human endothelial cells (HUVEC); actives raise or lower the signal
Procedure, shortened: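 ELISA quantitation of CCL26 (Eotaxin-3) protein from chemically dosed human vascular endothelial cells at 24 h; increases and decreases both scored relative to DMSO-treated baseline.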

[17] = read-out: Intercellular Adhesion Molecule 1 (ICAM1), ICAM1 (gene 3383); test: BSK_3C_ICAM1: BioMAP Diversity Plus: 3C Assay for Intercellular Adhesion Molecule 1 (ICAM1) Biomarker Activity (AID 2283003); details: primary human endothelial cells (HUVEC); actives raise or lower the signal
Procedure, shortened: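 ELISA read-out of ICAM-1; HUVEC (primary human), 3C system, 24 h post-dosing; bidirectional fit vs DMSO baseline.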

[18] = BSK_3C_Proliferation: Cell Proliferation Assessment in the BioMAP Diversity Plus: 3C Assay (AID 2283006); details: primary human endothelial cells (HUVEC);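 on AC50: potency may reflect either rise or fall in cell number versus DMSO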
Procedure, shortened: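 HUVEC, sub-confluent; 48 h chemical exposure; 10% TCA fix, 0.1% SRB stain, A560 total protein. Gain or loss of signal fitted both directions vs DMSO control.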

[19] = target: human Retinoic Acid Receptor beta (RARb), RARB (gene 5915) (UniProt P10826); test: ATG_RARb_TRANS: Attagene TRANS-FACTORIAL HepG2 Assay for human Retinoic Acid Receptor beta (AID 2283004; active means hit-call score of the fitted dose curve at least 0.9, where 1 is the maximum)
Sequence of human Retinoic Acid Receptor beta (RARb), RARB (gene 5915) (P10826 whole entry, looked up, the tested form may be a part): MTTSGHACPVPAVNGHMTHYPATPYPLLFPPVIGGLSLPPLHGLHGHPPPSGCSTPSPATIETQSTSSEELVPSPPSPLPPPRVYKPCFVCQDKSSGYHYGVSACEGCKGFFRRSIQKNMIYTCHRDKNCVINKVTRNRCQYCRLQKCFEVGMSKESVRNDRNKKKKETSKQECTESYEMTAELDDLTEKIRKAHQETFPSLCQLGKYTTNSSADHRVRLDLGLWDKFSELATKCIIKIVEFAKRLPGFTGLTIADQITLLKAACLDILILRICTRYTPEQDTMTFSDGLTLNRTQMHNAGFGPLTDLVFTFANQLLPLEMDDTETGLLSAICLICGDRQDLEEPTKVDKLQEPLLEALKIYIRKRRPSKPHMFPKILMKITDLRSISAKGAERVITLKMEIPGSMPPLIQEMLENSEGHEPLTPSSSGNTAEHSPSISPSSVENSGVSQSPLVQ
Procedure, shortened: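 Fluorescent capillary-electrophoresis detection of GAL4-UAS reporter mRNA defines the endpoint, with induction over DMSO-treated wells scored as activity. Transiently transfected human hepatoma HepG2 cells expressing exogenous NR–Gal4 proteins are exposed to test chemicals for 24 h.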

Measured: AC50

CCCCCCCCCCCCS(=O)(=O)Cl
inactive: [1] | [2] | [3] | [4] | [5] | [6] | [7] | [8] | [9] | [11] | [12]
active: [10] 25 µM

Cc1cc(=O)oc2cc(N(C)C)ccc12
inactive: [1] | [2] | [3] | [4] | [6] | [7] | [8] | [10] | [13]
active: [5] 57.4 µM

C/C=C(\C)C(=O)OCCc1ccccc1
active: [13] 25.1 µM
inactive: [1] | [2] | [3] | [4] | [5] | [6] | [7] | [8] | [9] | [10]

O=CN1CCOCC1
inactive: [1] | [2] | [3] | [4] | [5] | [6] | [14] | [15] | [16] | [7] | [8] | [17] | [18] | [10] | [13] | [12]

CC(Oc1cc(Cl)ccc1Cl)C(=O)O (stereo not given)
inactive: [1] | [2] | [3] | [4] | [5] | [6] | [7] | [8] | [10] | [13]

CN(C)C(=O)Nc1ccc(Oc2ccc(Cl)cc2)cc1
active: [4] 61.4 µM | [10] 17.4 µM | [13] 26.6 µM
inactive: [1] | [2] | [3] | [5] | [6] | [14] | [15] | [16] | [7] | [17] | [18]

CC(=O)Nc1ccc(C(=O)CCl)cc1
active: [1] 8.18 µM | [3] 2.5 µM | [4] 0.41 µM | [14] 9.37 µM | [15] 6.27 µM | [16] 6.53 µM | [7] 2.66 µM | [17] 8.45 µM | [18] 6.13 µM | [10] 2.31 µM
inactive: [2] | [5] | [6] | [19] | [13]

Clc1cc(Cl)c(-c2c(Cl)c(Cl)cc(Cl)c2Cl)cc1Cl
inactive: [1] | [2] | [3] | [5] | [6] | [8] | [17] | [10]
active: [4] 26.7 µM | [14] 10 µM | [15] 12.9 µM | [16] 12.5 µM | [18] 16.7 µM | [13] 4.6 µM

Cc1ccc(S(=O)(=O)Oc2ccc(N=Nc3ccc(-c4ccc(N=Nc5c(O)ccc6cc(S(=O)(=O)O)cc(S(=O)(=O)O)c56)c(C)c4)cc3C)cc2)cc1
active: [10] 18.3 µM
inactive: [1] | [2] | [3] | [4] | [5] | [6] | [7] | [8] | [19] | [13] | [11] | [12]

— PubChem BioAssay (EPA / NIEHS)
